Only some compounds are listed: those with a hit (about 3.9% of all), similar ones and a draw of the others.
BoNT A protease – blocks Botulinum neurotoxin A light chain protease; multiplex microsphere protease substrate cleavage, flow cytometry; inhibition, % at 10 µM; 360,000 tested, 0.17% active; further: plate controls were buffer without enzyme for full effect and enzyme alone for no effect
BoNT-F LC inh – BoNT F light chain protease inhibition | inhibition, % at 10 µM | Multiplex microsphere protease cleavage assay, flow cytometry | AID 588497 | 360,000 tested, 0.22% active; in the data active means inhibition above about 35%, passing the limit was not always enough; inconclusive means no clear call, values can overlap the other calls; further: plate controls were buffer without enzyme for full effect and enzyme alone for no effect
Anthrax LF inh2 – anthrax lethal factor protease inhibition; P15917; 360,000 tested, 0.12% active; inhibition, % at 10 µM; AID 588501; multiplex microsphere protease cleavage assay, LF; further: plate controls were buffer without enzyme for full effect and enzyme alone for no effect
Bead autofluor – counter-screen for toxin protease inhibitors: compound fluorescence; fluorescence intensity (concentration not given with the values); compound autofluorescence counterscreen, microsphere flow cytometry; active compounds read high; 360,000 tested, 3.1% active; AID 624483; in the data active means fluorescence intensity above about 16000; inconclusive means no clear call, values can overlap the other calls
Vc quorum ag – induces V. cholerae light production without autoinducers | V. cholerae BH1578 lux reporter, luminescence, 6 h | activation, % at 18.7 µM | 350,000 tested, 0.16% active | AID 588436; in the data active means activation mostly above about 9.7%, no sharp cut-off; inconclusive means no clear call, values can overlap the other calls; inactive means mostly below about 3.7%
MazEF act – MazEF (E. coli) toxin RNase activation. activation, % at 20 µM. 350,000 tested, 0.32% active. FAM/BHQ RNA-DNA oligo cleavage fluorescence, 5 h. AID 504720; in the data active means activation above about 50%
Target sequence (P0AE70 whole entry, looked up): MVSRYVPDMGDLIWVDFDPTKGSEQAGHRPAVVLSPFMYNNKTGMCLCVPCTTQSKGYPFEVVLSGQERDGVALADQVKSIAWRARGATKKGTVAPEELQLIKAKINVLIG
Starred values were filed as active, the others as inactive; i = inactive; ? = inconclusive; nt = not tested or not shown. Unless noted, no stated cut-off is given here; in the data, active means inhibition above about 30%; inconclusive means no clear call, values can overlap the other calls; inactive means below that.

SMILES	BoNT A protease	BoNT-F LC inh	Anthrax LF inh2	Bead autofluor	Vc quorum ag	MazEF act
COc1ccccc1NC(=O)C(C)Sc1nc2ccccc2c(=O)n1CC1CCCO1 (stereo not given)	0.7	2.9	2.1	5121	-1.0	2.9
COCCNC(=O)c1ccc2c(c1)nc(C)n2-c1cccc(Cl)c1	-1.4	5.6	-16.4	3878	-0.3	-3.9
CCC(C)NCCOCCOc1ccccc1-c1ccccc1 (stereo not given)	-0.4	-4.6	-5.0	23087*	i	6.9
FC(F)(F)c1nnc2sc(-c3ccncc3)nn12	?	2.4	-5.1	19007*	i	3.7
CCOc1cccc(-c2nnc(SCC(=O)Nc3cccc(OC)c3)n2N)c1	0.9	2.5	-2.9	21734*	i	9.1
N/C(CN1CCCC1=O)=N\O	-3.7	-3.8	-0.1	24371*	i	2.4
COc1ccc(N(C)S(=O)(=O)c2cccc3cccnc23)c(OC)c1	-1.1	1.0	-0.7	16783*	0.9	8.9
CCCCC1(CC)C(=O)NC(=O)NC1=Nc1ccc(OC)cc1 (stereo not given)	3.0	5.0	-0.6	21503*	14.3	4.8
O=C(Nc1ccc2c(c1)OCO2)C1CCN(S(=O)(=O)c2cccs2)CC1	0.4	-15.0	-5.9	7839	i	-5.3
Cc1cccc(OC(=O)CN2C(=O)C3C4CCC(C4)C3C2=O)c1C (stereo not given)	0.6	-2.6	-0.2	23771*	-0.2	-2.7
CCCCn1c(N)c(N(CCC(C)C)C(=O)CC2CCCC2)c(=O)[nH]c1=O	-1.8	8.3	-3.8	4678	-0.3	-2.5
COc1ccc(Cl)cc1CC=NNC(=O)c1ccncc1	-0.4	-8.9	4.8	4096	-1.0	5.6
CCCN=C(N)/C(C(=O)OCC)=C(\O)c1ccc(OC)cc1	3.9	1.7	-11.9	21368*	-3.0	-1.1
CCCCCC(=O)Nc1cc(N(C)C)nc2ccccc12	5.8	9.1	-13.9	17328*	-0.2	2.6
O=C1[C@@H](c2ccccc2)CC[C@@H]2C=CC[C@H]3CCN1[C@@H]32	-0.9	3.3	2.5	5908	nt	nt
O=C(O)CSc1nnc(-c2ccncc2)n1C1CCCCC1	?	3.8	-0.3	19539*	i	5.7
Cc1cc2cc(CNC(=O)C3CC3)ccc2n1C	18.3	6.0	26.9	13924	-3.1	-16.0
CCCCCCOC(=O)CC1CC(C(C)=O)C1(C)C (stereo not given)	0.1	-9.0	3.6	2765	1.2	-2.3
CCOC(=O)C1=C(C)Nc2sc(C(=O)c3ccc(OC)cc3)c(N)c2C1c1ccc(C(=O)OC)cc1 (stereo not given)	29.8*	11.6	21.4	9298	-0.4	3.7
COCCn1c(SCC(=O)NCCc2ccccc2)nnc1-c1ccco1	-2.8	-3.3	-1.0	17231*	-0.2	-2.8
COc1ccc(NC(=O)N2CCn3c2nc2ccccc23)cc1	1.1	0.5	-0.9	19709*	i	-8.7
N#Cc1ccc(C(=O)Nc2cccc(NC(=O)c3ccco3)c2)c(F)c1	-0.3	-2.3	-4.7	4058	-2.4	-6.3
O=C1CCC(C(=O)OCc2ccccc2)N1 (stereo not given)	-1.4	-0.7	-0.1	24033*	-0.1	-4.0
N#Cc1cc2c(nc1SCC(=O)Nc1cc(Cl)ccc1Cl)C1CCN2CC1	?	-2.1	1.5	20370*	-3.6	8.8
CCCCC(=NCCO)C1=C(O)C(C(=O)OC)C(C)(C)CC1=O (stereo not given)	-0.1	-4.0	-3.4	2421	-0.4	7.7
SMILES	BoNT A protease	BoNT-F LC inh	Anthrax LF inh2	Bead autofluor	Vc quorum ag	MazEF act
O=C(CN1C(=O)COc2ccccc21)NCCCN1CCN(c2ccccc2F)CC1	1.5	3.3	-3.0	4068	i	-6.5
Cc1ccccc1NC(=O)CCNS(=O)(=O)c1cccc2nsnc12	0.2	-0.4	3.9	2847	i	-26.5
O=C(Nn1c(O)c(C=C2N=c3ccccc3=N2)sc1=S)c1cccc(Cl)c1	54.7*	55.0*	55.7*	5573	-0.5	-9.1
CC(C)Cn1c(N)c(C(=O)CSc2nnc(C3CC3)n2C2CC2)c(=O)n(C)c1=O	0.6	3.4	0.8	5027	-1.7	0.8
COc1ccccc1CNC(=O)C(C)c1ccc([N+](=O)[O-])cc1 (stereo not given)	0.0	-2.9	1.2	2578	-0.3	0.8
CC(C)OC(=O)CSc1nnc(CNc2cccc(Cl)c2)n1C	-0.1	-13.3	-5.3	4441	-4.5	-13.3
O=C(O)c1ccc(Nc2ncnc3c2cnn3Cc2ccccc2)cc1	-1.3	-3.2	-4.8	3591	-1.0	-3.2
COc1ccc(-c2noc3c2-c2nc(-c4ccccc4F)sc2CC3)cc1	-0.3	0.1	-6.8	3806	1.0	-13.1
O=C(CN1C(=O)CC(c2ccco2)Sc2ccccc21)NCc1ccc2c(c1)OCO2 (stereo not given)	-3.0	-3.4	-2.0	23277*	-0.7	-1.6
COCCn1c(SCc2csc(-c3ccccc3)n2)nc2ccccc21	?	-6.0	-0.6	22786*	i	-3.3
COc1cc(N)c(Cl)cc1C(=O)OCC(=O)NC(=O)NCc1ccco1	0.0	-3.4	-5.8	2859	i	12.1
COc1cccc(N2CCN(c3nc(-c4ccccc4C)cc(=O)[nH]3)CC2)c1	-0.6	-0.1	-8.9	3188	i	-5.6
Cn1c2c(c3ccccc31)CCSC2=O	0.1	1.2	-5.3	22095*	-14.3	4.6
CCOC(=O)CSc1nnc(-c2ccc(S(=O)(=O)NCc3cccs3)cc2)o1	0.5	-1.3	-9.6	15856	-0.6	-9.3
COc1ccc(-c2noc(C3CCCN(C(=O)c4ccccc4OC)C3)n2)cc1OC (stereo not given)	?	0.4	-0.8	16635*	-0.6	-10.6
CCOC(=O)c1c(C)c(C(=O)NCc2ccc3c(c2)OCO3)c(C)n1CC	-0.5	-2.1	0.8	2126	-0.3	1.4
O=C(Cc1ccccc1)Nc1ccc(C(=O)O)cc1	?	-2.9	3.3	23610*	-2.4	-0.3
COC(=O)C1=C(C)N(C(C)C)C(=O)C1(NC(=O)C1CCCCC1)C(F)(F)F (stereo not given)	?	1.5	-4.0	19805*	i	-0.6
O=C(Nc1cccc(Br)c1)c1ccn[nH]1	-2.8	-5.0	-3.8	21776*	-5.3	1.4
O=C(N1CCOCC1)N1CCN(c2nc(-c3ccccc3)cs2)CC1	0.6	0.2	1.7	22285*	i	-1.8
